WRN inhibitor: qHTS for Inhibitors of WRN Helicase; Bifunctional 3'-5' exonuclease/ATP-dependent helicase WRN (Homo sapiens), Q14191; WRN helicase unwinding, fluorescent forked duplex, kinetic; Potency, µM (titrated, usually from 114 µM), for inactives: at the highest dose activity change, negative = inhibition, usual class: inhibitors; actives 0.46% (n = 360,000); AID 651768, 2012; note: % is set by controls: 0 for no effect and ±100 for the full control effect; nearly all actives have a fitted effect of over 55% in size
Target sequence (Q14191 whole entry, looked up): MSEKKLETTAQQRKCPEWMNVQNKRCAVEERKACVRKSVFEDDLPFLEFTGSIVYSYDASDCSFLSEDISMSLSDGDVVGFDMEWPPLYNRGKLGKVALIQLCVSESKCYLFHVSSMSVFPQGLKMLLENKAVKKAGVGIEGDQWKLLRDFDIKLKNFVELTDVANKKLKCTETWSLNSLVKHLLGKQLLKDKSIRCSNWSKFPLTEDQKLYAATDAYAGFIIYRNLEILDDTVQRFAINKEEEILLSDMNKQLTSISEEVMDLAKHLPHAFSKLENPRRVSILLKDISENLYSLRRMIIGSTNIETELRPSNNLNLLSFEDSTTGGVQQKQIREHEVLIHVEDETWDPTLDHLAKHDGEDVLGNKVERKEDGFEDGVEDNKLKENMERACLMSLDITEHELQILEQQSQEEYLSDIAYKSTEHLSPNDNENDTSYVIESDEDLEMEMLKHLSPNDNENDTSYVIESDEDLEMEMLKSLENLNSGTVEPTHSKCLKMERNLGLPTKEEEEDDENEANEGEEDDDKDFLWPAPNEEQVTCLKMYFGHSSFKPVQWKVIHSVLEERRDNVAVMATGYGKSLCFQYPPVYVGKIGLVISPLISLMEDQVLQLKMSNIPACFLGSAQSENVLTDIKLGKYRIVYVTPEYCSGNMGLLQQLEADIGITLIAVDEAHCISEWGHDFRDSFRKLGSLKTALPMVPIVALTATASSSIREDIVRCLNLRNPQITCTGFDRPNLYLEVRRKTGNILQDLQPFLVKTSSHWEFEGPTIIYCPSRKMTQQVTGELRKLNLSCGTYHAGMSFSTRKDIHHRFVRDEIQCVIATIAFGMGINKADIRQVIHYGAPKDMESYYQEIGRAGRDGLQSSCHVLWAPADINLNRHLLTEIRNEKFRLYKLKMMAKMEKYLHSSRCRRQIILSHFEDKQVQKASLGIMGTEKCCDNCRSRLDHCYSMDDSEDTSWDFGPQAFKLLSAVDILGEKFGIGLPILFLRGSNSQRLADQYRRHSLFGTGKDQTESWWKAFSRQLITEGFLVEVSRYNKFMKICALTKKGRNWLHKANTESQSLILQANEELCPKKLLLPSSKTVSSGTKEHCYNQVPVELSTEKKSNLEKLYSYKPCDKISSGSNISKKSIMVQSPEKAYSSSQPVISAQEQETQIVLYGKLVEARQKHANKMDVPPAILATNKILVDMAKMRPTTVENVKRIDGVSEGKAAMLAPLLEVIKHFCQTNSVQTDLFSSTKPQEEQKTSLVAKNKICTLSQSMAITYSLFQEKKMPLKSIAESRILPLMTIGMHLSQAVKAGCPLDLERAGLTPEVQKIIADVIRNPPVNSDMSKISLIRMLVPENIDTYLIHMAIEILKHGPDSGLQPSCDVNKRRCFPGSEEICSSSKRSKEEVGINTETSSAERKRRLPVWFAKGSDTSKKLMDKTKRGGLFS
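Fluorescence dequenching readout, ex 525 nm/em 598 nm, kinetic mode: forked duplex DNA (100 nM final) with adjacent fluorophore and quencher unwound by WRN (20 nM final) with 2 mM ATP. Compound preincubation 15 min, room temperature.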
ERG-DNA inh: qHTS for Small Molecule Inhibitors of the ERG Ets/DNA interaction; fluorescence polarization, His-ERG Ets domain / labelled DNA; actives 0.028% (n = 370,000); Potency, µM (top dose mostly 76.9 µM), without a hit: top-dose FP activity, negative = inhibition, most hits filed as inhibitors; Transcriptional regulator ERG (Homo sapiens), P11308; active = well fitted inhibition curve with a large enough effect in the polarisation, with a control signal flat; inconclusive = small, poorly fitted or top-dose-only effect, or effect the other way, or a change in a side signal; inactive = no such curve, though single readings can be large or run the other way; the % refers to the polarisation;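 note: polarization taken with two DNA probes labelled with fluorescein and Texas red; % of control where 0% means no effect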
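His-tagged ERG Ets domain (1 uM in the protein solution; 300mM KCl, 50mM Tris-HCl, 1mM EDTA, 1mM DTT, pH 7.5) received compound, then a probe mix of 5 nM fluorescein-DNA and 100nM Texas-615-DNA. Fluorescence polarization was read for both dyes.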
RECQ1 inh-1: qHTS Assay for Inhibitors of RecQ-Like Dna Helicase 1 (RECQ1) | ATP-dependent DNA helicase Q1 (Homo sapiens), P46063 | RECQ1 DNA unwinding, red fluorescence kinetic read | Potency, µM (doses to about 57.3 µM), inactives show at the highest dose activity, negative = inhibition, most hits filed as inhibitors | actives 0.54% (n = 240,000);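 note: plate controls were vehicle for no effect and no enzyme for full effect; nearly all actives have a fitted effect of over 30% in size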
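50 nM RECQ1T1 preincubated 15 min with compound in Tris pH 8.0 buffer with MgCl2, DTT, Tween-20 and 2.5 ug/ml poly(dI-dC); started with 200 nM TAMRA/BHQ-2 forked duplex and 2 mM ATP. Unwinding read as fluorescence (525/598 nm), two reads 2 h apart.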
KAT2A inh: qHTS Assay for Inhibitors of GCN5L2. Potency, µM (doses to about 58.9 µM), without a hit: at the highest dose activity change, negative = inhibition, most hits filed as inhibitors. Histone acetyltransferase KAT2A (Homo sapiens), Q92830. GCN5L2 HAT assay, ThioGlo1 CoA-SH fluorescence. actives 0.21% (n = 390,000); note: % is set by controls: 0 for no effect and ±100 for the full control effect
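Free CoA generated was detected with ThioGlo1 (50uM) fluorescence at Ex340nm/Em540nm, read immediately and after 20 min at room temperature. Enzyme, 20 nM in HEPES pH 7.5 buffer, saw compounds 15 min before adding 75uM H3(1-25) peptide and 70uM acetyl-CoA.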
APEX1 inh: qHTS Assay for Inhibitors of the Human Apurinic/apyrimidinic Endonuclease 1 (APE1); DNA repair nuclease/redox regulator APEX1 (Homo sapiens), P27695; recombinant APE1, TAMRA/BHQ-2 abasic DNA cleavage fluorescence; Potency, µM (series often up to 65.8 µM), inactives show top-dose activity change, negative = inhibition, actives largely listed as inhibitors; actives 0.35% (n = 350,000); AID 2517, 2012;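 note: plate controls were vehicle for no effect and reference inhibitor for full effect; nearly all actives have a fitted effect of over 55% in size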
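0.75 nM APE1 + cpd, 15 min RT; start w/ 50 nM TAMRA/BHQ-2 THF-abasic dsDNA; kinetic fluor 525/598 nm ×3 reads @60 s; Δ(read3−read1); normalized to DMSO and NSC13755 control wells.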
BLM helicase inh: qHTS Assay for Inhibitors of Bloom's syndrome helicase (BLM); recombinant BLM DNA unwinding, fluorescence dequenching; AID 2528, 2010; Potency, µM (series often up to 56.1 µM), for the others: at the top dose activity change, negative = inhibition, most hits filed as inhibitors; RecQ-like DNA helicase BLM (Homo sapiens), P54132; actives 0.2% (n = 350,000);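 note: plate controls were vehicle for no effect and no enzyme for full effect; nearly all actives have a fitted effect of over 35% in size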
RECQ1 inh conf: Confirmation qHTS Assay for Inhibitors of RecQ-Like Dna Helicase 1 (RECQ1); Potency, µM (highest dose often 229 µM), for the others: at the highest dose activity change, negative = inhibition, most hits filed as inhibitors; actives 28% (n = 610); RECQ1 helicase DNA unwinding, fluorescence; shares compounds with RECQ1 inh-1; AID 2708, 2010; note: % is set by controls: 0 for no effect and ±100 for the full control effect; nearly all actives have a fitted effect of over 45% in size
RECQ1 ADP FP: Counterscreen for RECQ1 Inhibitors: ADP Fluorescence Polarization Displacement Assay; shares compounds with RECQ1 inh-1; ADP fluorescence polarization displacement counterscreen; Potency, µM (top dose mostly 228 µM), for inactives: at the top dose activity change, negative = inhibition, most hits filed as inhibitors; actives 27% (n = 530); note: % is set by controls: 0 for no effect and ±100 for the full control effect; nearly all actives have a fitted effect of over 45% in size
RECQ1 inh-2: Confirmation qHTS Assay for Inhibitors of RecQ-Like Dna Helicase 1 (RECQ1) - Round 2 Cherry Picks. Potency, µM (titrated, usually from 119 µM), for inactives: at the highest dose activity, negative = inhibition, actives largely listed as inhibitors. actives 15% (n = 1,100). AID 504841, 2011. shares compounds with RECQ1 inh-1. recombinant RECQ1 DNA unwinding, red fluorescence; note: % is set by controls: 0 for no effect and ±100 for the full control effect; nearly all actives have a fitted effect of over 50% in size
Numbers without * were called inactive; i = inactive; ? = inconclusive; · = not tested or not shown; [ ] = another dose, or the depositor's remark. Compounds with a hit are over-represented: about 0.88% of the library has one in this group of screens. Unless noted, calls come from the whole dose curve; as a rule, active = well fitted curve in the direction sought with a large enough effect; inconclusive = small, poorly fitted or top-dose-only effect, or another doubt; inactive = no such curve, though single readings can be large; an effect the other way counts as inactive or inconclusive. Potency is the fitted concentration of half-maximal effect.

SMILES | WRN inhibitor | ERG-DNA inh | RECQ1 inh-1 | KAT2A inh | APEX1 inh | BLM helicase inh | RECQ1 inh-2 | others
O=c1cc(CSc2ccc(Cl)cc2)[nH]c2[nH]n(-c3ccccc3)c(=O)c12 | -20% | -3% | ? | -24% | -9% | -16% | -5%
CC(N=Cc1cc([N+](=O)[O-])ccc1O)c1ccccc1 (centres undefined) | -12% | -5% | -1% | -9% | 3% | 1% | ·
O=C(O)c1ccc(NS(=O)(=O)c2ccc3c(c2)C2C=CCC2C(c2ccccc2F)N3)cc1 (centres undefined) | 35µM* | -11% | ? | ? | ? | 7% | -14%
Cc1cc2ccccc2n1CCNC(=O)c1cccc(Cl)c1 | · | 4% | · | -7% | · | -6% | ·
O=C(NCCc1ccccc1Cl)c1cc2ccccn2n1 | · | -4% | · | 20% | · | -7% | ·
COc1ccc(S(=O)(=O)/N=C2\C=C(Nc3ccc(O)cc3)C(=O)c3ccccc32)cc1 | 0%[11.6 µM] | -10% | · | -13% | -6% | ? | ·
Nc1ccccc1C(=O)NC1CCCNC1=O (centres undefined) | 5% | 0% | · | · | · | · | ·
CCOC(=O)[C@]12CCC=C1N(Cc1ccco1)C(=O)[C@H](CC(=O)NCc1ccccc1)C2 | -31% | · | · | · | · | · | ·
Cc1ccc(-n2c(=O)c3oc4ccccc4c3n(Cc3ccccc3F)c2=O)cc1C | · | -3% | · | -3% | · | -1% | ·
COc1ccc(C(=O)COC(=O)/C=C/c2ccc(S(=O)(=O)Nc3cccc(S(N)(=O)=O)c3)cc2)cc1 | -11% | 27% | -16% | -8% | -3% | -8% | ·
CCn1cc(S(=O)(=O)c2ccc(C)cc2C)c(=O)c2cc(F)c(N3CCCCC3)cc21 | · | -6% | · | -5% | · | -3% | ·
COCCn1c(N)c(C(=O)NCc2cccs2)c2nc3ccccc3nc21 | -1% | -15% | ? | -27% | ? | -13% | -16%
C#CCOCCOCCOCCNc1nc(N2CCN(C(=O)CCCCCCCCCCNC(=O)[C@H](CCCCN)n3cc(CCCC(=O)O)nn3)CC2)nc(N2CCN(C(=O)CCCCCCCCCCNC(=O)[C@H](CCCN=C(N)N)n3cc(C[C@@H](C)CC)nn3)CC2)n1 | ? | 9% | · | 1% | ? | · | ·
Cc1nc(CC(=O)N/N=C/c2ccc(OCC(=O)O)cc2)cs1 | -13% | 10% | i | -5% | -6% | 1% | ·
O=C(O)c1cccc(N2C(=O)/C(=C/c3ccc(SCc4ccc(Cl)cc4)o3)SC2=S)c1 | 18µM* | 34% | 22µM* | 22µM* | 10µM* | 113% | · | RECQ1 inh conf=-87%[114 µM]
Cc1ccc(C)c(N(C(=O)c2csnn2)C(C(=O)NC2CCCCC2)c2cccnc2)c1 (centres undefined) | 1% | 3% | · | -2% | -8% | -1% | ·
Cn1c(=O)n(C)c2cc3[nH]cnc3cc21 | 5% | -4% | · | 52% | 42% | 0% | ·

High-throughput results deposited in PubChem by National Center for Advancing Translational Sciences (NCATS).
